According to PubChem BioAssay:
Activity calls are given as the source filed them. Unless noted, no rule for the calls is given here.

Columns and labels:
[1] = A549 cell viability effects, profiling panel, calcein-AM fluorescence, 48 h, basal (AID 1162); conditions: higher = more signal; also: test concentration not given here
[2] = adipocyte viability effects, profiling panel, cell-based, 3T3-L1 adipocytes, calcein-AM fluorescence, 48 h, basal (AID 1163); conditions: 3T3-L1 adipocytes viability, higher = more signal; also: test concentration not given here
[3] = HepG2 cell viability effects, profiling panel, calcein-AM fluorescence, 48 h, basal (AID 1164); conditions: higher = more signal; also: test concentration not given here
[4] = MM1S cell viability effects, profiling panel, calcein-AM fluorescence, 48 h, basal (AID 1165); conditions: higher = more signal;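 also: viability of MM1S multiple myeloma cells under basal unstimulated conditions; test concentration not given here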
[5] = basal RPMI8226 viability, no added stimulus, profiling panel, cell-based, calcein-AM fluorescence, 48 h, PK04 Diversity Set (AID 1166); conditions: RPMI8226 myeloma viability, higher = more signal;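 also: cells grown under basal conditions without added stimulus; test concentration not given here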
[6] = basal HepG2 mitochondrial membrane potential changes, profiling panel, cell-based, JC-1 fluorescence, 24 h, 100 nL compound (AID 1167); conditions: higher = more signal; also: test concentration not given here
[7] = basal 3T3-L1 adipocyte mitochondrial potential changes, profiling panel, cell-based, JC-1 fluorescence, 3T3-L1 adipocytes, 24 h, 100 nL compound (AID 1168); conditions: JC-1 mitochondrial fluorescence, higher = more signal, called active from +8 up or from −8 down; also: test concentration not given here
[8] = basal RPMI8226 mitochondrial membrane potential changes, profiling panel, cell-based, JC-1 fluorescence, 24 h, 100 nL compound (AID 1169); conditions: RPMI8226 myeloma, JC-1 mitochondrial potential fluorescence, higher = more signal; also: test concentration not given here
[9] = basal MM1S mitochondrial membrane potential changes, profiling panel, cell-based, JC-1 fluorescence, 24 h, 100 nL compound (AID 1170); conditions: higher = more signal; also: test concentration not given here
[10] = A549 lung cancer cell viability effects, profiling panel, resazurin fluorescence, 24 h, PK04 Diversity Set (AID 1171); conditions: higher = more signal, called active from +8 up or from −8 down; also: test concentration not given here
[11] = HepG2 liver cancer cell viability effects, profiling panel, resazurin fluorescence, 24 h, PK04 Diversity Set (AID 1172); conditions: higher = more signal; also: test concentration not given here
[12] = basal S. cerevisiae growth modulation, no modifier, primary screen, OD600, strain BY4716, 24 h, basal condition (AID 1173); conditions: OD600, 24 h, higher = more signal, called active from +8 up or from −8 down
[13] = MM1S myeloma cell viability, profiling panel, resazurin fluorescence, basal, 24 h, PK04 Diversity Set (AID 1174); conditions: higher = more signal, called active from +8 up or from −8 down;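 also: MM1S multiple myeloma cell line; test concentration not given here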
[14] = target: Dihydroorotate dehydrogenase (quinone), mitochondrial (Plasmodium falciparum (isolate 3D7)) (UniProt Q08210); test: PfDHODH enzyme inhibitors, primary screen, biochemical, C-terminal His tag, absorbance 600 nm (AID 1175); conditions: DCIP absorbance 600 nm, higher = more signal, called active from +8 up or from −8 down;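 also: recombinant parasite enzyme with a five histidine tag at its C terminus; test concentration not given here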
Chain of Dihydroorotate dehydrogenase (quinone), mitochondrial (Plasmodium falciparum (isolate 3D7)) (Q08210 whole entry, looked up): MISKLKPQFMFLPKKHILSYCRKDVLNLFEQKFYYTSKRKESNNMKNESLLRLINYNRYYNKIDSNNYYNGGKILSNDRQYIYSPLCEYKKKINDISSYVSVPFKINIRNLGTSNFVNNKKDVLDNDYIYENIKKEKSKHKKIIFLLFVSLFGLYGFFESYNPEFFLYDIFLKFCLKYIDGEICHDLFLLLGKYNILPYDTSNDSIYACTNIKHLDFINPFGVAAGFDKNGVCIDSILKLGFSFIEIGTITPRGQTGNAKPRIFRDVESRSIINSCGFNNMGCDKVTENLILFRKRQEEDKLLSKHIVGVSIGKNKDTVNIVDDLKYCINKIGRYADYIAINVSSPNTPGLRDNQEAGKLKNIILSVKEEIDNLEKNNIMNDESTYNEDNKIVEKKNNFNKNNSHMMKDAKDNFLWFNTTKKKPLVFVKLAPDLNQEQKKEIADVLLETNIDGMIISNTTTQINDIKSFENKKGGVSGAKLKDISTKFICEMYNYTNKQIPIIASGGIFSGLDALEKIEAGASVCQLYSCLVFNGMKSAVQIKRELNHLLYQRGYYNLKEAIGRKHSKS

[15] = P. aeruginosa biofilm formation inhibitors, primary screen, strain PAO1, LB-PBS medium, absorbance 600 nm (AID 1176); also: test concentration not given here; conditions: P. aeruginosa PAO1 growth/biofilm, A600, 12 h; higher = more signal
[16] = S. cerevisiae RM11-1a growth modifiers, primary screen, strain RM11-1a, OD600, basal, 24 h (AID 1177); conditions: OD600, 24 h, higher = more signal, called active from +8 up or from −8 down;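 also: cultures grown under basal conditions with no added stressor; test concentration not given here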
[17] = E. coli acrAB mutant growth effects, primary screen, E. coli filamentation inducers, strain DRC39, OD650, 24 h (AID 1178); conditions: higher = more signal, called active from +8 up or from −8 down;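 also: growth measured as culture turbidity by optical density at 650 nm; test concentration not given here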
[18] = E. coli acrAB mutant growth effects, primary screen, E. coli filamentation inducers, strain DRC39, OD650, 48 h (AID 1179);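 also: screen aims at cell division blockers that make cells filament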; conditions: E. coli DRC39 delta-acrAB growth, higher = more signal, called active from +8 up or from −8 down
[19] = RPMI8226 myeloma cell viability, profiling panel, resazurin fluorescence, basal, 24 h, PK04 Diversity Set (AID 1180); conditions: higher = more signal;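 also: RPMI8826 multiple myeloma cell line at 5000 cells per well; test concentration not given here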
[20] = target: E3 ubiquitin-protein ligase XIAP (Homo sapiens) (UniProt P98170); test: XIAP binders, primary screen, biophysical, small-molecule microarray, fluorescence 635 nm (AID 1181); conditions: small-molecule microarray binding, higher = more signal;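 also: score merges 667 nm emission and signal to noise over triplicate slides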
Chain of E3 ubiquitin-protein ligase XIAP (Homo sapiens) (P98170 whole entry, looked up): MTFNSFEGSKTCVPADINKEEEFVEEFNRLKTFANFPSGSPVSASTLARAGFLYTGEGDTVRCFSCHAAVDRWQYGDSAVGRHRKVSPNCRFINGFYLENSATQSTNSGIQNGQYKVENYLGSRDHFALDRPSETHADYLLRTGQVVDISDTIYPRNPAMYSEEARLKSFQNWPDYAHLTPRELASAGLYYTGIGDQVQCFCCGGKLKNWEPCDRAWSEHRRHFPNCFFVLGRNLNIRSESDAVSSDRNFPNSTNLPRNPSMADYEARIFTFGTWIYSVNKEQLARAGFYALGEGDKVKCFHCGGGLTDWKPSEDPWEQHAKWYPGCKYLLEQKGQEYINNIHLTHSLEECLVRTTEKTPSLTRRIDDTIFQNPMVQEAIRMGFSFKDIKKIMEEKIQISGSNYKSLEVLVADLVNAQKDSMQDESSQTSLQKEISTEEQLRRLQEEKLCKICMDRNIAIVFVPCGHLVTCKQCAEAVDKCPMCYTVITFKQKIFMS

Structure (SMILES)	z-score [1]	z-score [2]	z-score [3]	z-score [4]	z-score [5]	z-score [6]	z-score [7]	z-score [8]	z-score [9]	z-score [10]	z-score [11]	z-score [12]	z-score [13]	composite z-score [14]	z-score [15]	z-score [16]	z-score [17]	z-score [18]	z-score [19]	composite z-score [20]
COC(=O)[C@@]1(Cc2ccc(F)cc2)[C@H]2c3cc(C(=O)N4CCCC4)n(Cc4ccc(C)o4)c3C[C@H]2CN1C(=O)c1ccccc1	-0.981	0.681	-0.498	-2.99	-3.74	2.32	0.096 (inactive)	-0.486	-2.84	-0.72 (inactive)	-0.814	0.707 (inactive)	-6.17 (inactive)	-1.04 (inactive)	-0.595 (inactive)	0.544 (inactive)	-0.201 (inactive)	0.548 (inactive)	-5.35	0.0623
O=C1C2C=CC(C(O)C3CCCCC3)N(Nc3ccc([N+](=O)[O-])cc3)C2C(=O)N1c1ccccc1 (stereo not given)	-0.0334	0.652	-0.0914	-0.157	-1.24	-0.876	-2.66 (inactive)	-0.143	0.507	-1.06 (inactive)	-1.13	0.581 (inactive)	-0.772 (inactive)	1.14 (inactive)	0.409 (inactive)	1.09 (inactive)	-0.915 (inactive)	-1.96 (inactive)	-0.675	0.242
COc1ccc([Si](C)(C)[C@@H]2[C@@H](CCO)O[C@]3(C(=O)N(Cc4ccc(N5C(=O)COc6ccccc65)cc4)c4ccccc43)[C@H]2C)cc1	-1.54	-0.0973	-3.87	-2.41	-3.72	-0.917	-0.189 (inactive)	-0.923	-1.53	-2.38 (inactive)	-1.59	1.54 (inactive)	-2.01 (inactive)	-0.0524 (inactive)	2.5 (inactive)	4.73 (inactive)	-0.238 (inactive)	-0.639 (inactive)	-3.64	-0.0559
COC(=O)[C@@]1(Cc2ccc(OC)cc2)[C@H]2c3cc(C(=O)N(C)C)n(Cc4cccc5ccccc45)c3C[C@H]2CN1C(=O)c1ccccc1	-1.62	1.26	-0.0664	-0.623	-2.08	3.37	-0.669 (inactive)	-0.127	-1.41	-1.92 (inactive)	-1.75	0.897 (inactive)	-2.01 (inactive)	-3.49 (inactive)	2.31 (inactive)	0.872 (inactive)	-0.353 (inactive)	-0.999 (inactive)	-2.66	0.101
C=CCOC(=O)[C@H]1[C@@H]2C(=O)O[C@@H](c3ccccc3)[C@@H](c3ccccc3)N2[C@@H](c2ccc(OCCOC(=O)[C@@H]3C[C@@H]4C(=O)N5CCC[C@H]5C(=O)N4[C@@H]3c3cccc(OCCO)c3)cc2)[C@]12C(=O)Nc1ccccc12	-0.0865	1.05	-0.786	-0.423	0.107	-1.41	-0.0892 (inactive)	-0.737	-0.421	-1.65 (inactive)	-1	1.15 (inactive)	0.0098 (inactive)	0.613 (inactive)	2.06 (inactive)	1.76 (inactive)	-0.701 (inactive)	-1.5 (inactive)	-0.0769	-0.22
CCOC(=O)C[C@H]1[C@H](OC(=O)Cc2ccc3c(c2)OCO3)[C@@H](NC(=O)c2ccc3ccccc3c2)c2cc(OCCCO)ccc2N1C(=O)c1ccccc1	1.38	-0.377	0.778	-0.41	-0.377	1.27	1.14 (inactive)	0.621	-0.334	0.859 (inactive)	0.898	-0.206 (inactive)	-1.09 (inactive)	-0.777 (inactive)	0.69 (inactive)	0.738 (inactive)	-0.241 (inactive)	0.15 (inactive)	-0.52	-0.0426
CC1CC/C=C\[C@H]2OC34C=CCN(Cn5nnc6ccccc65)C(=O)[C@H]3N(C(CO)C(C)C)C(=O)[C@@H]4C2C(=O)O1 (stereo not given in full)	0.101	0.0716	0.0778	0.654	-0.872	-0.388	-0.573 (inactive)	-0.637	-0.454	0.238 (inactive)	0.913	0.673 (inactive)	-1.29 (inactive)	-0.64 (inactive)	0.357 (inactive)	-0.271 (inactive)	0.465 (inactive)	0.275 (inactive)	0.0555	0.646
Cc1ccc(S[C@]2(C(=O)NCCN3CCOCC3)CC(=O)N(Cc3ccccc3Cl)[C@@H]2c2ccc(CO)cc2)cc1	0.263	1.03	-0.0334	0.368	-1.77	0.482	-0.41 (inactive)	-0.168	-1.17	1.05 (inactive)	0.286	-0.709 (inactive)	1.04 (inactive)	-0.245 (inactive)	0.621 (inactive)	0.381 (inactive)	0.381 (inactive)	0.237 (inactive)	0.958	0.0428
